In the library only some 2.1% were active in any assay of this set; here they are far more common.
PLC-gamma1 inh: PLC-gamma1 enzyme inhibitors, primary screen, biochemical, fluorescence, purified enzyme; 1-phosphatidylinositol 4,5-bisphosphate phosphodiesterase gamma-1 (Homo sapiens), P19174; fluorogenic substrate; inhibition, % at 12.2 µM; 370,000 compounds, 0.84% hits; in the data active = inhibition above about 9.5%
ADAM10 inh: human ADAM10 inhibitors, primary screen, biochemical, QFRET, HTS; Disintegrin and metalloproteinase domain-containing protein 10 (Homo sapiens), O14672; AID 720582, 2013; recombinant ADAM10, EDANS/DABCYL FRET peptide cleavage, 3 h; 370,000 compounds, 0.62% hits; inhibition, % at 7 µM;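 active = inhibition above a per-campaign cutoff equal to the mean of compounds falling between control-based bounds plus 3 SD, cut at about 20% in these data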
Rce1 inhib: yeast Rce1p protease inhibitors, primary screen, biochemical, fluorescence, cell-free homogeneous. CAAX prenyl protease 2 (Saccharomyces cerevisiae (strain ATCC 204508 / S288c)), Q03530. yeast membranes, quenched prenylated peptide cleavage fluorescence. calls only. 290,000 compounds, 0.27% hits;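 active = fall in fluorescence gain of 50% or more versus controls, with final raw signal at or below 3038400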
ADAM17 inh: ADAM17 inhibitors, primary screen, biochemical, QFRET; recombinant ADAM17, EDANS/DABCYL FRET peptide cleavage; inhibition, % at 6.95 µM; 370,000 compounds, 0.83% hits;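 active = inhibition above the mean of compounds lying between control limits plus 3 SD, set per campaign, cut at about 8.5% in these data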
PLCb3 inh: human PLC-beta3 inhibitors, primary screen, biochemical, fluorescence; 1-phosphatidylinositol 4,5-bisphosphate phosphodiesterase beta-3 (Homo sapiens), Q01970; Purified PLC-beta3, fluorogenic substrate; inhibition, % at 12.2 µM; 370,000 compounds, 0.18% hits; in the data active = inhibition above about 11%
Target sequence (Q01970 whole entry, looked up): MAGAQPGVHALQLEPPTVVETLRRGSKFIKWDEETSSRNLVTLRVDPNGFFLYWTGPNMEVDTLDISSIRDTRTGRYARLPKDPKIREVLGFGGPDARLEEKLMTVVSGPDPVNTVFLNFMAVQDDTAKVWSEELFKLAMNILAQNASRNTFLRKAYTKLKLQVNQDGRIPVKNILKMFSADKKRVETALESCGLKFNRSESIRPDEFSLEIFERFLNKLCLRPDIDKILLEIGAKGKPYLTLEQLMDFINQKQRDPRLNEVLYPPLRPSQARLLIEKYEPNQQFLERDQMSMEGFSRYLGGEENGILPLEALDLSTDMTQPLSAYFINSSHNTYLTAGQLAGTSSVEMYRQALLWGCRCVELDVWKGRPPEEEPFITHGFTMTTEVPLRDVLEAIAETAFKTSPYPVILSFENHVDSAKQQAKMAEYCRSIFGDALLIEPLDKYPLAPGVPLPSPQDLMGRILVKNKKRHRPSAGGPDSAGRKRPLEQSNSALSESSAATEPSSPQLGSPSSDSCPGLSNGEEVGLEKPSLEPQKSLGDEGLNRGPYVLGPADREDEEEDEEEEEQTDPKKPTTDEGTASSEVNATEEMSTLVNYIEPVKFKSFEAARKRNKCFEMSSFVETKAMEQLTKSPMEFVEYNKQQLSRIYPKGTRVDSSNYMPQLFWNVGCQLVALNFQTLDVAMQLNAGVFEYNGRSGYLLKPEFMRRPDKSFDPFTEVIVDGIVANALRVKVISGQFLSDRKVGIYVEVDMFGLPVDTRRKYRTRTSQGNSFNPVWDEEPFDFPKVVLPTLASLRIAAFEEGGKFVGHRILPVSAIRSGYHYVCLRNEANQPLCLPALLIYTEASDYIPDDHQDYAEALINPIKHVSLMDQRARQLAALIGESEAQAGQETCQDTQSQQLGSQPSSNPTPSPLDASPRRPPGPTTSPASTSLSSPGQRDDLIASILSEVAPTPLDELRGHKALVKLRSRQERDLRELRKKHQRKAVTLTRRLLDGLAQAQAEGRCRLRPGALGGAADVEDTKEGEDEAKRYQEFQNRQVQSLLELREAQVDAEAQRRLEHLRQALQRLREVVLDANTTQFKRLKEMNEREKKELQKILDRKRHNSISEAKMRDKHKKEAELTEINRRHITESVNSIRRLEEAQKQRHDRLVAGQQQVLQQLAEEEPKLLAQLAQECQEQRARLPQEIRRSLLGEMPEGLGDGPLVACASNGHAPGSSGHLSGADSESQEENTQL
ADAM10 counter: ADAM10 inhibitors, counter-screen for ADAM17 exosite inhibitor project, biochemical, FRET, human ADAM10; shares compounds with ADAM17 inh; recombinant ADAM10, EDANS/DABCYL FRET peptide cleavage, 3 h; 2,900 compounds, 47% hits; inhibition, % at 6.95 µM;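 active = mean inhibition over the triplicate runs exceeds the activity threshold set in the earlier primary screen, cut at about 20% in these data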
ADAM17 confirm: ADAM17 inhibitors, hit retest, confirmation, biochemical, QFRET peptide cleavage; recombinant ADAM17, EDANS/DABCYL QFRET peptide cleavage; shares compounds with ADAM17 inh; 2,900 compounds, 65% hits; inhibition, % at 6.95 µM;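 active = mean inhibition across replicates above the hit cutoff set in the primary screen, cut at about 8.5% in these data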
Each line names hits and unclear results; the compound was inactive in the other large screens (follow-up assays come after a bar, where shown).

COc1ccc(CNC(=O)C/C(C)=N/NC(=O)Cc2ccc(OC)c(OC)c2)cc1	ADAM17 inh 9.9 | ADAM10 counter inactive | ADAM17 confirm inactive
Cc1cc(-c2csc(NC(=O)c3cc4ccccc4o3)n2)c(C)n1C	ADAM17 inh 10.9 | ADAM10 counter inactive | ADAM17 confirm inactive
COc1ccc(OCCCN2CCC(C(O)(c3ccccc3)c3ccccc3)CC2)cc1	none (no result: Rce1 inhib)
COc1cc2c3c(c1)C1(C(=O)N3C(C)(C)C=C2C)C(C#N)=C(N)Oc2cc(O)ccc21 (stereo unspecified)	none
O=C(Nc1ccccc1)C1=C[C@H](c2ccc(Br)cc2)C[C@H](OCc2ccc(CO)cc2)O1	ADAM17 inh 10 | ADAM10 counter 29 | ADAM17 confirm 24
O=C(c1ccc(CS(=O)Cc2ccccc2Cl)o1)N1CCN(c2cccc(Cl)c2)CC1 (stereo unspecified)	ADAM17 inh 15 | ADAM10 counter inactive | ADAM17 confirm 9.0
CC(C)=CCN1CCN(Cc2nc(C(C)C)cs2)CC1CCO (stereo unspecified)	none
CCCCCC(=O)Nc1ccc(C2C(=O)c3ccccc3C2=O)cc1	none
CCC(C)c1ccc(O)c(NC(=O)c2cncc(Br)c2)c1 (stereo unspecified)	ADAM17 inh 10 | ADAM10 counter inactive | ADAM17 confirm 9.8
COc1cccc(C(O)c2nc(/C=C/c3ccc(C(F)(F)F)cc3)cs2)c1 (stereo unspecified)	none (no result: Rce1 inhib)
N=c1c2c(ncn1Cc1ccco1)Oc1c(ccc3ccccc13)C2c1ccccc1 (stereo unspecified)	ADAM17 inh 9.3 | ADAM10 counter inactive | ADAM17 confirm inactive
O=C(Nc1ccccc1)NC1CCCc2ccccc21 (stereo unspecified)	none
O=C(CN1C(=O)NC2(CCCCCCC2)C1=O)Nc1cccc(Br)c1	ADAM17 inh 9.4 (no result: Rce1 inhib) | ADAM10 counter 19.9 | ADAM17 confirm 12.3
Cc1ccc(S(=O)(=O)N(CC(=O)Nc2cccc(N(C)S(C)(=O)=O)c2)c2ccc(Cl)c(Cl)c2)cc1	ADAM10 inh 24.6, ADAM17 inh 13.0 | ADAM10 counter 39.4 | ADAM17 confirm 22.4
O=C(Nc1cccc(F)c1)Nc1ccc2c(c1)OCO2	ADAM17 inh 10 | ADAM10 counter inactive | ADAM17 confirm inactive
CN1CCN(C(=O)c2cnc(Cc3c[nH]c4ccccc34)c(I)c2)CC1	none (no result: Rce1 inhib)
Cc1ccccc1CS(=O)(=O)Cc1ccc(C(=O)Nc2cccc(Cl)c2F)o1	none (no result: Rce1 inhib)
O=C(NC1=NCCS1)c1ccc(Cl)c(S(=O)(=O)N2CCc3ccccc32)c1	ADAM17 inh 9.4 | ADAM10 counter inactive | ADAM17 confirm inactive
COc1cc(C(=O)O[C@H]2C/C(C)=C/CC[C@@]3(C)O[C@@H]3[C@H](O)[C@@H]2C(C)C)cc(OC)c1OC	none
OC(c1cccc(Cl)c1)c1nc(/C=C/c2ccc(C(F)(F)F)cc2)cs1 (stereo unspecified)	ADAM17 inh 12 (no result: Rce1 inhib) | ADAM10 counter inactive | ADAM17 confirm inactive
COc1cc(NC(=O)C/C(C)=N/NC(=O)Cc2ccccc2)c(OC)cc1Cl	ADAM17 inh 11 | ADAM10 counter inactive | ADAM17 confirm 11
O=C(COC(=O)/C=C/c1ccc(Cl)cc1)NC(=O)NCc1ccccc1	ADAM17 inh 9.9 (no result: Rce1 inhib) | ADAM10 counter 26 | ADAM17 confirm 15
Cc1nc(N2CCOCC2)c2c(C)c(C(=O)Nc3ccccc3Cl)sc2n1	none
COc1ccc(-c2cn(CC[C@@H]3CC[C@H](NC(=O)Cc4ccccn4)[C@@H](CO)O3)nn2)cc1	none (no result: Rce1 inhib)
COc1ccc(S(=O)(=O)n2nc(OC(=O)c3cccs3)cc2N)cc1	none
COc1c([N+](=O)[O-])c(=O)oc2ccccc12	none
CCCCN1CC(=O)N2[C@H](c3ccc(OC)cc3)[C@@H]3C(=O)N(CC)C(=O)[C@@H]3[C@]2(Cc2ccccc2)C1=O	none
COC(=O)c1cc(=O)cc(C(=O)OC)o1	ADAM17 inh 8.7 | ADAM10 counter inactive | ADAM17 confirm inactive
CC1C(=O)N(Cc2cn(CCC3OCCO3)nn2)CCS(=O)(=O)N1Cc1ccc(-c2ccc(Cl)cc2)cc1 (stereo unspecified)	ADAM17 inh 8.6 (no result: Rce1 inhib) | ADAM10 counter inactive | ADAM17 confirm inactive
CCc1cc2cc(C)cc(C)c2[nH]c1=S	none
O=[N+]([O-])c1ccc(-c2cnc(SC(c3ccccc3)c3ccccc3)[nH]2)cc1	Rce1 inhib active, ADAM17 inh 10.0 | ADAM10 counter 33 | ADAM17 confirm 14
OC(c1ccccc1)(c1ccccc1)C1CCN(CCCOc2cccc(C(F)(F)F)c2)CC1	ADAM17 inh 9.9 (no result: Rce1 inhib) | ADAM10 counter 27 | ADAM17 confirm 19
Cc1cc(SCC(=O)c2ccc(O)c(O)c2)n2nc(C)c(-c3ccccc3)c2n1	ADAM17 inh 9.9 | ADAM10 counter inactive | ADAM17 confirm 14.3
CC(C)(C)OC(=O)C(C)(C)Sc1nnc(N)s1	none (no result: Rce1 inhib)
CN1CC(c2ccccc2Cl)C2(COc3ccccc3C2=O)C12C(=O)Nc1ccccc12 (stereo unspecified)	ADAM17 inh 8.9 | ADAM10 counter 43.6 | ADAM17 confirm 25.1
OC(c1ccc2ccccc2c1)c1ncc(-c2ccc(C(F)(F)F)cc2)[nH]1 (stereo unspecified)	ADAM17 inh 10.2 (no result: Rce1 inhib) | ADAM10 counter 42.4 | ADAM17 confirm 22.8
COc1ccc(C2C(C(=O)N3CCOCC3)CC(=O)N2c2ccc(OC)cc2)cc1 (stereo unspecified)	none (no result: Rce1 inhib)
CC(C)C[C@@H](CN1CCC[C@@H]1CN1C(=S)NC[C@@H]1Cc1ccc(O)cc1)N1C[C@H](Cc2ccc(O)cc2)N(CC2CCCCC2)C1=S	none (no result: Rce1 inhib)
Cc1cccc(NC(=O)c2nc[nH]c2C(=O)N[C@@H](CC(C)C)C(=O)OC(C)(C)C)c1	ADAM17 inh 10.6 | ADAM10 counter 30.3 | ADAM17 confirm 15.6
CCCOc1ccc(CNC(=S)Nc2ccccc2)cc1Cl	none

Screens as filed in PubChem.
